Anthrax LF inh2 – blocks Bacillus anthracis lethal factor protease. P15917. multiplex microsphere protease cleavage assay, LF. inhibition, % at 10 µM. 0.12% of 360,000 active. AID 588501
Bead autofluor – flagged as autofluorescent in microsphere protease counterscreen | compound autofluorescence counterscreen, microsphere flow cytometry; active compounds read high | fluorescence intensity (test concentration not listed) | 3.1% of 360,000 active | AID 624483; in the data active means fluorescence intensity above about 16000; inconclusive means no clear call, values can overlap the other calls
BoNT-A LC inh2 – blocks Botulinum neurotoxin A light chain protease | multiplex microsphere protease substrate cleavage, flow cytometry | inhibition, % at 10 µM | 0.17% of 360,000 active
BoNT-F LC inh – BoNT F light chain protease inhibition; inhibition, % at 10 µM; Multiplex microsphere protease cleavage assay, flow cytometry; 0.22% of 360,000 active; in the data active means inhibition above about 35%, passing the limit was not always enough; inconclusive means no clear call, values can overlap the other calls
BoNT-A LC CP1 – BoNT/A light chain protease inhibition; AID 602139; shares compounds with BoNT-F LC inh; 3% of 720 active; inhibition, % at 10 µM; multiplex microsphere protease assay, flow cytometry; in the data active means inhibition above about 32%
BoNTF LC inh 1 – inhibitors of Botulinum neurotoxin F light chain protease | shares compounds with BoNT-F LC inh | multiplex microsphere protease cleavage assay, flow cytometry | inhibition, % at 10 µM | 720 tested, under 10 active; call rule not given here
LF protease CP1 – Bacillus anthracis lethal factor protease inhibition; inhibition, % at 10 µM; multiplex microsphere protease cleavage assay, LF; shares compounds with BoNT-F LC inh; 720 tested, under 10 active; call rule not given here
Numbers stand for hits; n = inactive; u = inconclusive; x = not tested or not shown. Sampled rows, rich in hits. Any-hit rate of the full collection: about 3.5%. Unless noted, no stated cut-off is given here; in the data, active means inhibition above about 30%; inconclusive means no clear call, values can overlap the other calls; inactive means below that.

SMILES	Anthrax LF inh2	Bead autofluor	BoNT-A LC inh2	BoNT-F LC inh	BoNT-A LC CP1	BoNTF LC inh 1	LF protease CP1
O=c1[nH]c(=O)n(Cc2ccccc2)c(O)c1C=NCCCn1ccnc1	n	n	n	n	x	x	x
COc1ccc2c(n1)Sc1nc3ccccc3nc1N2	n	n	30	n	n	n	n
CC(=O)c1c(C)nc(-c2ccc(Cl)cc2)nc1N	n	n	n	50	n	n	n
CC1CC(C)CN(C(=O)C(C)N(C)CC(=O)Nc2ccc(F)cc2)C1 (stereo not drawn)	n	n	n	n	x	x	x
COc1cc(OC)cc(C(=O)NCc2ccc3[nH]c(C)cc3c2)c1	n	n	48	n	n	n	n
O=C1CN(Cc2ccccc2)CC(=O)N1	n	n	n	46	n	n	n
COc1cc(OC)c(CN2CCc3c([nH]c4ccccc34)C2)cc1Br	n	26222	51	u	n	n	n
CCc1cccc(NC(=O)C2CCCN2C(=O)Nc2ccc(C)cc2)c1 (stereo not drawn)	n	n	n	n	x	x	x
Cc1cccc(CN2CCc3c([nH]c4ccccc34)C2)c1	n	n	n	n	x	x	x
COc1ccc(S(=O)(=O)N2CCCCCC2)cc1N(C)S(=O)(=O)c1ccc(Cl)cc1	n	n	n	37	n	n	n
CCOC(=O)C1CCN(C(=O)c2cccc(NC(=O)C(CC)CC)c2)CC1	n	n	n	n	x	x	x
Cc1cccc(NC(=O)CN(CC2CCCO2)C(=O)c2oc3ccccc3c2C)c1C (stereo not drawn)	n	n	n	n	x	x	x
CCCC(=O)NCc1ccc2c(c1)cc(C)n2C	n	n	n	n	n	n	n
CCC(=O)N1CCN(c2ccc(NC(=O)c3ccc4c(c3)OCO4)cc2)CC1	n	n	n	n	x	x	x
COc1cccc(CNC(=O)C(CCSC)NS(=O)(=O)c2ccc3c(c2)oc(=O)n3C)c1 (stereo not drawn)	n	n	n	37	n	n	n
Cc1ccc(-c2cnco2)cc1	30	n	u	u	n	n	n
O=C(c1cccs1)c1ccc(-c2cccs2)s1	35	n	33	n	n	n	n
c1ccc(-c2ncc3ccccn23)cc1	n	n	n	n	n	n	n
O=C(O)C1Nc2c(C(F)(F)F)ccc(Cl)c2C2C=CCC12 (stereo not drawn)	40	n	n	n	n	n	n
O=C(CN1CCOCC1)NCCc1ccccc1	31	n	n	n	n	n	n
COC(=O)c1sccc1NC(=O)c1ccco1	n	n	n	36	n	n	n
Cc1cc(=O)oc2c(CN3CCCC3)c(O)c(Cl)cc12	30	n	n	n	n	n	n
COc1cccc(C(=O)Nc2ccc(-n3nncc3C(C)(C)C)cc2)c1	n	n	n	n	x	x	x
COc1ccc(-n2cc(CNCCCn3ccnc3)c(-c3cccc(F)c3)n2)cc1	n	n	n	37	n	n	n
CCOC(C(=O)OCCCN(CC)CC)(c1ccccc1)c1ccccc1	n	n	n	n	x	x	x
SMILES	Anthrax LF inh2	Bead autofluor	BoNT-A LC inh2	BoNT-F LC inh	BoNT-A LC CP1	BoNTF LC inh 1	LF protease CP1
CCOC(=O)C1CCCN(CCC(=O)Nc2ccccc2)C1 (stereo not drawn)	n	u	n	n	x	x	x
Cn1c(=O)c2cc3ccccc3nc2n(C)c1=O	30	n	n	u	n	n	n
CO/N=C/c1ccc(N2CCCC2)c([N+](=O)[O-])c1	n	n	n	n	x	x	x
CCOc1ccc(/C=C/C2=Cc3c(sc(NC(=O)CSc4n[nH]c(N)n4)c3C#N)C(C)(C)C2)cc1	58	n	85	37	n	n	n
COc1ccccc1OCCNC(=O)Nc1cc(F)c(F)cc1Cl	31	n	n	u	n	n	n
CNc1ccccc1-c1nc2ccccc2n(C)c1=O	n	n	n	u	x	x	x
CCc1nnc(NC(=O)CN2CCN(Cc3ccccc3Cl)CC2)s1	42	n	n	u	n	n	n
CC(=O)Nc1ccc(NC(=O)c2sc(-c3ccccc3)nc2C)cc1	n	n	n	43	n	n	n
COc1ccc(CC(N)c2csc(Nc3nncc4ccccc34)n2)cc1 (stereo not drawn)	n	n	n	n	x	x	x
Cc1ccc(NC(=O)NC2CCN(S(=O)(=O)c3ccc(F)cc3)CC2)cc1	n	n	n	n	x	x	x
C=CCN1C(=O)C(=Cc2ccc3c(c2)CCC3)SC1=S	n	n	n	n	x	x	x
COc1cccc(C(=O)NCc2ccc3[nH]c(C)cc3c2)c1	n	n	52	n	n	n	n
CC(Nc1nc(-c2ccccc2)nc2ccccc12)c1ccccc1 (stereo not drawn)	n	n	n	n	x	x	x
Cc1nc(-c2ccccc2)sc1-c1n[nH]c(=S)n1C	n	u	30	54	n	n	n
Cc1cc(C(=O)Nc2ccccc2C(=O)O)ccc1NC(=O)COc1cccc(C)c1C	n	n	n	n	x	x	x
CCCn1c(SCC(=O)c2c[nH]c3ccccc23)nnc1-c1ccncc1	n	n	53	n	n	n	n
COc1ccccc1OCC#CCNC1CCCCC1C (stereo not drawn)	n	n	n	n	x	x	x
O=C(NCCS(=O)(=O)N1CCCCCC1)c1ccccc1	n	u	n	n	x	x	x
COc1c(N)c2c(c([N+](=O)[O-])c1OC)C(=O)OC2	n	n	n	n	x	x	x
Cc1cc2cc(CNC(=O)Cc3ccc([N+](=O)[O-])cc3)ccc2[nH]1	n	n	58	n	n	n	n
COc1cccc(S(=O)(=O)NCc2ccc(C(=O)NCC3CCCO3)cc2)c1 (stereo not drawn)	n	n	n	38	n	n	n
O=C(c1ccccc1Br)N1CCCC(c2nc(-c3cccs3)no2)C1 (stereo not drawn)	n	n	n	n	x	x	x
COc1cc(C(=O)N(C)CCOc2ccc(C)cc2)ccc1OC1CCN(C(C)=O)CC1	30	n	n	u	n	n	n
Cc1ccccc1S(=O)(=O)Cc1ccc(C(=O)N2CCN(c3ccccc3F)CC2)o1	n	n	n	n	x	x	x
O=C1N(c2ccccc2)c2ccccc2C1(O)C(F)(F)F (stereo not drawn)	36	n	n	n	n	n	n
SMILES	Anthrax LF inh2	Bead autofluor	BoNT-A LC inh2	BoNT-F LC inh	BoNT-A LC CP1	BoNTF LC inh 1	LF protease CP1
Cc1c(C(=O)O)sc2nc(-c3cccs3)cc(C(F)(F)F)c12	n	n	n	n	n	n	n
CC(OC(=O)C1CC(=O)N(Cc2ccco2)C1)C(=O)Nc1ccccc1[N+](=O)[O-] (stereo not drawn)	n	n	n	n	x	x	x
O=C(NC1CCCC1)C(c1cccnc1)N(Cc1ccccc1)C(=O)c1csnn1 (stereo not drawn)	n	n	n	43	n	n	n
CCOC(=O)[C@@H]1[C@H]2COc3ccc(Br)cc3[C@@H]2N2C(=O)N(c3ccc(C(F)(F)F)cc3)C(=O)[C@@]12C	n	n	n	n	x	x	x
COc1ccc(-n2c(C)nc(N)c2C(=O)c2ccccc2)cc1	56	n	n	u	n	n	n
CCc1ccc(-c2nc(CN3CCC(C(=O)NCCN(CC)c4ccccc4)CC3)c(C)o2)cc1	n	n	n	n	x	x	x
CCN(CC)S(=O)(=O)c1ccc(-c2nnc(SCC(=O)N3CCOCC3)o2)cc1	n	n	n	n	x	x	x
Cc1ccc(C(=O)N(CCC2=CCCCC2)c2c(N)n(Cc3ccccc3)c(=O)[nH]c2=O)o1	u	n	31	n	n	n	n
